From PubChem BioAssay (NCATS)
Inconclusive results are not listed. A call without a number means that no potency is given here. A number with no mark means an inactive call. Calls of active or inactive are those of the source. The call rests on the fitted dose curve; in most records, active means well fitted curve in the direction sought with a large enough effect; inconclusive means small, poorly fitted or top-dose-only effect, or another doubt; inactive means no such curve, though single readings can be large; an effect the other way counts as inactive or inconclusive.

Experiments:
[1] = biological target: Cellular tumor antigen p53 (Homo sapiens) (UniProt P04637); assay: Primary qHTS for small molecule compounds that upregulate eGFP-tagged delta133p53alpha (in N-terminal) cells. (AID 2060322); settings: NCI-H358 eGFP-delta133p53alpha fluorescence, 24 h; activation: hits give high values; further: nearly all actives have a fitted effect of over 75% in size; further: potency means the concentration at half of the fitted maximal effect
Method in brief: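 NCI-H358 cells pre-induced 24 h with 10 ng/ml doxycycline to express N-terminal eGFP-delta133p53alpha, then dosed 24 h at 37C without doxycycline; fixed, Hoechst-stained, GFP intensity by laser scanning cytometry, normalized to DMSO (0%) and 57.5 uM 5-azacytidine (100%).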

[2] = biological target: Aldehyde dehydrogenase, mitochondrial (Homo sapiens) (UniProt P05091); assay: qHTS for Inhibitors of the Aldehyde Dehydrogenase Family (ALDH2) Primary screen (AID 2061308); settings: ALDH2 enzyme inhibition qHTS, 1536-well; series mostly up to 56 µM; further: nearly all actives have a fitted effect of over 55% in size
[3] = biological target: Retinaldehyde dehydrogenase 3 (Homo sapiens) (UniProt P47895); assay: qHTS for Inhibitors of the Aldehyde Dehydrogenase Family (ALDH1A3) Primary screen (AID 2061315); settings: ALDH inhibition qHTS; series mostly up to 56 µM

Chain of Cellular tumor antigen p53 (Homo sapiens) (P04637 whole entry, looked up): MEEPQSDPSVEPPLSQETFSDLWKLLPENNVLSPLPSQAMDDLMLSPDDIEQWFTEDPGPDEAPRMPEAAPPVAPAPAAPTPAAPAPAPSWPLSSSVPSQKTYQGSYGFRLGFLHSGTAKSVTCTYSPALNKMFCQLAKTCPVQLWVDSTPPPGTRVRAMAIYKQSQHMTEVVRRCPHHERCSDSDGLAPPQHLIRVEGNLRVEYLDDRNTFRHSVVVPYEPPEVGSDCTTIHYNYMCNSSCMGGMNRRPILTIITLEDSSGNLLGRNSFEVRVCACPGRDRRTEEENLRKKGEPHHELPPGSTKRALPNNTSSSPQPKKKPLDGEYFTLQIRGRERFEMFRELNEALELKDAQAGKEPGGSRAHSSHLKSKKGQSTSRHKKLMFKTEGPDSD

SMILES	activation [1] [%]	Potency [2]	Potency [3]	Potency [1]	activity change, negative = inhibition [2]	activity change, negative = inhibition [3]
COc1c2c(c(C)c3c1C(=O)OC3)O[C@@]1(C)C[C@@H](O)[C@]34O[C@](OC)(CC[C@]3(C)[C@H]1C2)OC4(C)C	-1.53	inactive	inactive	–	–	–
COC(=O)CCC(=O)OC[C@]1(C)CCC[C@@]2(C)C3CC[C@]4(C)C=CC3(CCC12)C4 (stereo partly drawn)	-8.4	inactive	inactive	–	–	–
CC(C)C[C@H](CC(=O)NO)C(=O)N[C@@H](Cc1ccc2ccccc2c1)C(=O)N[C@@H](C)C(=O)NCCN	-11.7	inactive	inactive	–	–	–
C[C@@H]1CCC2C(C)(C)[C@H](O)[C@H](O)C[C@]2(C)[C@@]12Cc1c(O)cc3c(c1O2)CN(CCCC(=O)O)C3=O (stereo partly drawn)	-3.05	inactive	inactive	–	–	–
CC(=O)OC1CC(O)(C(C)C)C2C(OC(=O)c3ccc(O)cc3)C=C(C)C(=O)CC12C (stereo not drawn)	29.8	inactive	inactive	–	–	–
COc1c2c(c(C)c3c1C(=O)OC3)OC1(C)CC(O)C34OC(O)(CCC3(C)C1C2)OC4(C)C (stereo not drawn)	-6.87	inactive	inactive	–	–	–
CC(=O)O[C@@H]1C[C@@]23C[C@@]24CC[C@H](O[C@@H]2OC[C@H](O)[C@H](O)[C@H]2O)C(C)(C)[C@@H]4CC[C@H]3[C@]2(C)[C@@H](O)C34O[C@H](C[C@@H](C)[C@@H]3[C@@]12C)[C@@H](C(C)(C)O)O4	–	inactive	inactive	3.79 µM (active)	–	–
C=C(C(=O)O)C1CCC2(C)CCC(O)C(=C)C2C1 (stereo not drawn)	9.82	inactive	inactive	–	–	–
C=C1CCC(OC(C)=O)C2(C)CC3(O)OC(=O)C(C)=C3CC12 (stereo not drawn)	-2.29	inactive	inactive	–	–	–
O=C(O)c1ccnc2cc(C(OCC3CCC(F)(F)CC3)c3ccccc3Cl)[nH]c12 (stereo not drawn)	5.67	inactive	inactive	–	–	–
CC1(C)CC[C@]2(C(=O)O[C@@H]3O[C@H](CO)[C@@H](O)[C@H](O)[C@H]3O)CC[C@]3(C)C(=CCC4[C@@]5(C)C[C@@H](O)[C@H](O)[C@](C)(C(=O)O)C5CC[C@]43C)C2C1O (stereo partly drawn)	-2.68	inactive	inactive	–	–	–
CC1(C)O[C@H]2CC(=O)OC[C@@]23C1=C(O)C(=O)[C@]1(C)C3CC[C@@]2(C)[C@H](c3ccoc3)OC(=O)[C@H]3O[C@]321 (stereo partly drawn)	-13	inactive	inactive	–	–	–
CC(=O)/C=C/C1(O)C(C)(C)CC(O)CC1(C)O (stereo not drawn)	12.2	inactive	inactive	–	–	–
CC1(C)CC[C@]2(C(=O)O)CC[C@]3(C)C(=CCC4[C@@]5(C)CC[C@H](O[C@@H]6O[C@H](C(=O)O)[C@@H](O)[C@H](O)[C@H]6O)C(C)(CO)C5CC[C@]43C)C2C1 (stereo partly drawn)	12.2	inactive	inactive	–	–	–
COc1cc(CO)cc(OC)c1O[C@@H]1O[C@H](CO)[C@@H](O)[C@H](O)[C@H]1O	-2.68	inactive	inactive	–	–	–
C=C1CC2C(C)(CCC(=O)O)C(C(C)(C)O)CCC2(C)C2C(=O)OC(C)(C(=O)OC)C(=O)C12C (stereo not drawn)	10.7	inactive	inactive	–	–	–
CC(C)(O)C1CCC2(C)C3C(O)C4C(C13)C42CO (stereo not drawn)	3.57	inactive	inactive	–	–	–
CC(C)Oc1ccc(-c2nc(-c3cccc4c3CCC4NCCC(=O)O)no2)cc1C#N (stereo not drawn)	0	inactive	inactive	–	–	–
CC1(CO)CCCC2(C)C1C(OC(=O)c1ccccc1)C=C1C(=O)OCC12O (stereo not drawn)	–	inactive	inactive	20.9 µM (active)	–	–
O=S(=O)(NCc1ccccn1)c1ccc(Br)c2ccccc12	0.333	inactive	inactive	–	–	–
C=C1C(=O)O[C@@H]2[C@H]3C(C)=CC(=O)C3=C(C)CC[C@@H]12	–	inactive	inactive	10.7 µM (active)	–	–
C/C=C/C=C/C=C/C(=O)N(C)C(C(=O)NC(C)C(=O)N1CCCC1C(N)=O)C(C)C (stereo not drawn)	17.6	inactive	inactive	–	–	–
CCC(C)C1NC(=O)C2C(C)CCN2C(=O)C(CC(O)CO)OC(=O)CCNC(=O)C(C)N(C)C(=O)C(C(C)C)N(C)C1=O (stereo not drawn)	-6.11	inactive	inactive	–	–	–
C[C@@H]1O[C@@H](O[C@H]2[C@H](O)[C@@H](O)[C@H](OC3CCC4(C)C5CCC(C)(C(CO)OC6OC(CO)C(O)C(O)C6O)CC5=CCC4C3(C)C)O[C@@H]2CO)[C@H](O)[C@H](O)[C@H]1O (stereo partly drawn)	-22.9	inactive	inactive	–	–	–
CC(=O)OC/C=C(\C)C(CC1C(C)=C(OC(C)=O)C(=O)C2C(C)(C)C(O)CCC12C)OC(C)=O (stereo not drawn)	-2.68	inactive	inactive	–	–	–
COC(=O)c1cc(OC)cc(OC)c1C(=O)c1c(OC)cc2c(c1O)C1CCCC(C)(O2)O1 (stereo not drawn)	14.5	inactive	inactive	–	–	–

SMILES	activation [1] [%]	Potency [2]	Potency [3]	Potency [1]	activity change, negative = inhibition [2]	activity change, negative = inhibition [3]
CCCCCc1ccc(/C=C/C(=O)Nc2cc(Cl)ccc2C(=O)O)cc1	-1	inactive	inactive	–	–	–
CC(=O)OC1CC2C(C)(C)C(=O)C=CC2(C)C2CC(=O)C3=C(CCC3C3=CC(O)OC3=O)C12C (stereo not drawn)	-12.2	inactive	inactive	–	–	–
C[C@H]1[C@H](C)CC[C@]2(C(=O)OC3OC(CO)C(O)C(O)C3O)CC[C@]3(C(=O)O)C(=CCC4[C@@]5(C)CC[C@H](O[C@@H]6O[C@@H](C)[C@H](OC7OC(CO)C(O)C(O)C7O)[C@@H](O)[C@H]6O)C(C)(C)C5CC[C@]43C)[C@H]12 (stereo partly drawn)	-9.92	inactive	inactive	–	–	–
CC(=O)O[C@@H](C[C@@H]1C=C(C)C(=O)O1)[C@H](C)[C@H]1CCC2[C@@]3(C)CC[C@H](O[C@@H]4O[C@H](CO)[C@@H](O)[C@H](O)[C@H]4O[C@@H]4O[C@@H](C)[C@H](O)[C@@H](O)[C@H]4O)C(C)(C)C3CC[C@@]2(C)[C@@]12COC(=O)C2 (stereo partly drawn)	1.79	inactive	inactive	–	–	–
C=C1CC23CC1(O)CCC2C1=CC2OC(=O)C(C)(C2O)C1C3C(=O)O (stereo not drawn)	6.87	inactive	inactive	–	–	–
CC1(C)CCC2(C(=O)OC3OC(CO)C(O)C(O)C3O)CCC3(C)C(=CCC4C5(C)CCC(OC6OC(C(=O)O)C(OC7OC(CO)C(O)C(O)C7O)C(OC7OC(CO)C(O)C(O)C7O)C6O)C(C)(C)C5CCC43C)C2C1 (stereo not drawn)	-5.34	inactive	inactive	–	–	–
Cc1cc2c(c(=O)o1)C=C1CC[C@H]([C@H](C)Cn3cnc(=N)c4[nH]cnc43)C[C@@H]1O2	14.3	inactive	inactive	–	–	–
CC(O)(CC(=O)O)CC(=O)O[C@@H]1[C@@H](O)[C@H](OCCc2ccccc2)O[C@H](CO)[C@H]1O (stereo partly drawn)	3.82	inactive	inactive	–	–	–
COc1cc(-c2cccc(O)c2)cc2c1OCO2	2.68	inactive	inactive	–	–	–
C=CC1(C)C=C2C(O)CC3C(C)(C(=O)O)CCCC3(C)C2CC1 (stereo not drawn)	8.04	inactive	inactive	–	–	–
CC(C)C[C@H](CC(=O)NO)C(=O)N[C@H](C(=O)N[C@@H](C)C(=O)NCCN)C(C)(C)C	3.67	–	–	–	1.06% [at 11.2 µM]	-12.1% [at 11.2 µM]
O=c1[nH]ccc2cc(OC3CCNCC3)ccc12	-7.14	inactive	inactive	–	–	–
CO[C@@]12CC3[C@@H]([C@@H](O)[C@@H](OC(C)=O)C4[C@](C)(COC(C)=O)CCC[C@]34C)[C@@H](C)C1=CC(=O)O2 (stereo partly drawn)	-3.05	inactive	inactive	–	–	–
CC(=O)O[C@@H]1[C@@H](O)[C@H](O[C@@H]2[C@@H](O)[C@@H](O)[C@H](O[C@H]3[C@H](O[C@H]4[C@H](O[C@H]5CC[C@@]6(C)C(CC[C@]7(C)C6CC=C6[C@@H]8CC(C)(C)CC[C@]8(C(=O)O)CC[C@]67C)[C@]5(C)CO)O[C@H](CO)[C@@H](O)[C@@H]4O)OC[C@@H](O)[C@@H]3O)O[C@H]2C)OC[C@H]1O (stereo partly drawn)	-3.05	inactive	inactive	–	–	–
COc1ccc(C2(N(C)C(=O)c3ccc(NC(=O)c4ccco4)cc3)CCOCC2)cc1	-10.7	inactive	inactive	–	–	–
COC(=O)c1cc(CN2CCN(C(=N)N)CC2)cc(C(=O)N2CCN(C(=O)c3ccc(C(=N)N)cc3)CC2)c1	1	inactive	inactive	–	–	–
C/C=C(\C)C(=O)OCC1OC(OCC2OC(OC3(CO)OC(CO)C(O)C3O)C(O)C(O)C2O)C(O)C(O)C1O (stereo not drawn)	-9.16	inactive	inactive	–	–	–
CN1C(=O)c2ccccc2-n2c(nc3ccccc3c2=O)/C1=C/c1ccccc1	2.29	inactive	inactive	–	–	–
COc1c2cc(c(O)c1OC)-c1cc(ccc1O)CCC(O)CCCC2 (stereo not drawn)	11.5	inactive	inactive	–	–	–
COc1cc(O)cc(OC2OC(CO)C(O)C(O)C2O)c1 (stereo not drawn)	21.4	inactive	inactive	–	–	–
COc1cc(/C=C/C(=O)O[C@H]2C[C@@H]3C(C(=O)O)=CO[C@@H](O[C@@H]4O[C@H](CO)[C@@H](O)[C@H](O)[C@H]4O)[C@@H]3[C@H]2C)ccc1O	-2.29	inactive	inactive	–	–	–
CC(=O)N[C@@H](C(=O)O[C@H]1CCC(C)(C)[C@@H]2CCC3=C(COC3=O)[C@@]12C)C(C)C	-12.2	inactive	inactive	–	–	–
CCN(CCNC(=O)Nc1ccccc1Br)c1cccc(C)c1	5.67	inactive	inactive	–	–	–
COC(=O)C1(C)CCC2(C(=O)O)CCC3(C)C(=CCC4C5(C)CC(O)C(OC6OCC(O)C(O)C6O)C(C)(CO)C5CCC43C)C2C1 (stereo not drawn)	-6.11	inactive	inactive	–	–	–
COc1ccc(O[C@@H]2O[C@H](CO)[C@@H](O)[C@H](O)[C@H]2O)cc1OC	-17	inactive	inactive	–	–	–
